Hit rate of the full screen: of about 220,000 compounds, about 830 (0.38%) were called active.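 The calls were made as follows: active = compound inhibiting the enzyme by more than half at any dose during confirmatory dose-response retesting; inconclusive = strong single-dose inhibitors picked by rank but not retested; inactive = the rest.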 These entries were drawn from the full list. Entries with a potency or affinity are not part of this list.
molecular target: Leucine aminopeptidase (Plasmodium falciparum (isolate 3D7)) (UniProt Q8IL11); assay: P. falciparum M17LAP inhibitors, primary screen, biochemical, fluorogenic H-Leu-NHMec substrate, 1536-well (AID 1619); conditions: recombinant M17LAP, H-Leu-NHMec fluorogenic kinetic assay; at 30 µM; active compounds read high;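 also: plate controls were full reaction with DMSO carrier for no effect and no enzyme background for full effect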
Sequence (Q8IL11 whole entry, looked up): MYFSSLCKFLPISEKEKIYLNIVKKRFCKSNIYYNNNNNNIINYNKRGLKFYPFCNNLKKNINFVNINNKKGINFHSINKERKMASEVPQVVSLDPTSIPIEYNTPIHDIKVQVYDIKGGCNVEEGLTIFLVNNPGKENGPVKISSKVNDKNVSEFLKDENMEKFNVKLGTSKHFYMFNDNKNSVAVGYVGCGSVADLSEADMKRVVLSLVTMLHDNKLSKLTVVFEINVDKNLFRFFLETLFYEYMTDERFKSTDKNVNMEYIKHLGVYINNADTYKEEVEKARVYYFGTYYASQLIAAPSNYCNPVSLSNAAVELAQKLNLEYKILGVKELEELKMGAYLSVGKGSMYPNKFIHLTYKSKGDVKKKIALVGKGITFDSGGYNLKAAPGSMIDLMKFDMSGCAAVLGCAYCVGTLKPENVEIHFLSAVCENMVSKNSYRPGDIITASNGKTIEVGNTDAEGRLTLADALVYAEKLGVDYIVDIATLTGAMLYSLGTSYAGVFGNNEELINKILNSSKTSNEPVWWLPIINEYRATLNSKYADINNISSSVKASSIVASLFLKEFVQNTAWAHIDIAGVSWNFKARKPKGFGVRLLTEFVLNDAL

inhibition, inactive:
COc1ccc(Cc2nn3c(-c4ccccc4OC)nnc3s2)cc1 18.6%
CC1=CC(C)(C)n2c(O)c(N=N)c3c(C)c(C)cc1c32 14.8%
Cc1c(C(=O)NCCSCc2ccccc2Cl)cccc1[N+](=O)[O-] 4.93%
CCOc1ccc(NC(=O)Nc2cc(-c3ccccc3)sc2C(=O)OC)cc1 -2.36%
Cc1cc(C)nc(SCC(=O)Nc2ncc3c(n2)CCCC3=O)n1 -1.93%
Cc1nn(C)cc1CN(C)C(=O)c1nn2c(c1Cl)NC(c1cccs1)CC2C(F)(F)F (stereo not given) 11.7%
CC(C)(C)C(=O)N1CCC(O)(CS(=O)(=O)Cc2ccccc2Cl)CC1 13.8%
Cc1ccc(-n2c(SCC(=O)N3CCCc4ccccc43)nnc2-c2cccnc2)c(C)c1 7.68%
Cc1ccc(-n2c(SCC(N)=O)nnc2-c2cccnc2)c(C)c1 1.98%
Cc1cccc(C)c1NC(=S)N1CCC(c2ccccc2)C1 (stereo not given) 2.96%
O=c1nc(-c2ccccc2)c2cc(Cl)ccc2[nH]1 3.02%
COc1ccc(/C=C2\CCCC3C2=NN(C(=O)c2scnc2C)C3c2ccc(OC)c(OC)c2)cc1OC (stereo not given) -6.36%
Nc1nc2ncc(C(=O)c3cc(F)ccc3O)cc2s1 12.6%
Cc1[nH]nc2ncc(C(=O)c3cc(F)ccc3O)cc12 9.66%
CS(=O)(=O)Nc1nnc(Cc2ccccc2)s1 9.67%
CCCn1c(NCc2cccc(OC)c2O)nc2ccccc21 -4.67%
COc1cc(/C=N/n2c(C)n[nH]c2=S)ccc1OCc1ccc(F)cc1 -2.61%
CC(C)(C)OC(=O)N1CCCC1C(=O)O (stereo not given) -3.69%
O=C(Cn1cnc2ccccc2c1=O)c1c[nH]c2ccccc12 11.6%
CCc1ccc(NC(=O)Nc2cccs2)cc1 38.6%
COc1ccc(NC(=O)Nc2ccc3nccnc3c2)cc1 37.8%
Cc1ccc(NC(=O)Nc2cccs2)cc1 22.4%
Cc1nc2cc(NC(=O)Nc3ccc(Br)cc3)ccc2o1 -1.6%
CCOc1ccc(NC(=O)c2ccc3nccnc3c2)cc1 -3.72%
CC(=O)Nc1ccc2oc(C)nc2c1 0.35%
CCn1c(=O)c(C(=O)NCc2cccnc2)c(O)c2ccccc21 2%
CS(=O)(=O)N1N=C(c2ccco2)CC1c1ccccc1Cl (stereo not given) 5.77%
CN(C(=O)CSc1nc(-c2ccccc2)c(-c2ccccc2)o1)C1CCS(=O)(=O)C1 (stereo not given) 5.76%
NC(=O)c1c(-c2ccc(Cl)cc2Cl)csc1NC(=O)Cc1ccccc1 6.81%
CC(=O)Nc1ccc(NC(=O)CSc2nnc(-c3ccccc3)n2Cc2ccc3c(c2)OCO3)cc1 5.97%
COC(=O)c1[nH]c2c(c1C)C(=O)CCC2 6.36%
CCN1C(=O)/C(=C2\C=Cc3cc(C)ccc3N2CC)OC1=S 1.65%
CC1=NN(Cc2ccccc2)C(=O)/C1=C\c1ccc(N(C)C)cc1 3.83%
CCOc1cc(/C=C2\C(=O)N(CCC#N)N=C2C)ccc1OCC(N)=O 4.75%
CC1=C(C(=O)OC(C)C)C(c2cn(-c3ccccc3)nc2-c2cccs2)NC(=O)N1 (stereo not given) 2.02%
COc1ccccc1C(=O)N1CCN(Cc2nc3cc([N+](=O)[O-])ccc3n2C)CC1 6.22%
Cc1cc(S(=O)(=O)Nc2cccc(Cl)c2)c(C)s1 4.03%
COc1cccc(NS(=O)(=O)c2cc(C)sc2C)c1 11.3%
CC(=O)Nc1ccc(C2=NN(C)C(=NCc3ccccc3)SC2)cc1 -2.31%
N=c1n(Cc2ccc(Cl)cc2)c2ccccc2n1CC(O)COc1ccccc1 (stereo not given) 6.49%
COc1ccc(C(=O)N/N=C(\C)c2ccc3c(c2)C2C=CCC2C(c2ccccc2)N3)cc1 (stereo not given) 20.2%
Cc1c(Cl)cccc1NS(=O)(=O)c1ccc2c(c1)C1C=CCC1C(c1ccc(C(=O)O)cc1)N2 (stereo not given) 47.6%
COc1ccc(N2C(=O)C3CCCN3C2c2ccc(C)cc2)cc1Cl (stereo not given) -8.88%
CSCCC(NS(=O)(=O)c1ccc(Cl)c(Cl)c1)C(=O)O (stereo not given) -4.93%
CSCCC(NS(=O)(=O)c1ccc2ccccc2c1)C(=O)O (stereo not given) 12.2%
O=C(NCCn1cc(SCc2ccc(F)cc2)c2ccccc21)c1ccccc1F 12.4%
O=C(O)c1cccc(Cn2c(Cl)c(/C=N/NC(=O)c3ccc(O)cc3)sc2=O)c1 53.6%
COc1ccc(C(=O)N/N=C/c2sc(=O)n(Cc3cccc(C(=O)O)c3)c2Cl)cc1 43.6%
COC(=O)c1cccc(Cn2c(Cl)c(/C=N/NC(=O)c3ccccc3Cl)sc2=O)c1 13.4%
O=C(O)c1cccc(Cn2c(Cl)c(/C=N/NC(=O)c3cccc(O)c3)sc2=O)c1 34%
O=C(O)c1cccc(Cn2c(Cl)c(/C=N/NC(=O)c3cc4ccccc4cc3O)sc2=O)c1 -0.68%
O=C(O)c1cccc(Cn2c(Cl)c(/C=N/NC(=O)c3ccccc3O)sc2=O)c1 35.2%
COC(=O)/C(=N/Nc1cccc(C)c1)N1CCCc2ccccc21 1.03%
Oc1ccc(CCc2n[nH]c(=S)n2-c2ccc(F)cc2)cc1 -8.27%
CCOc1ccccc1N1C(=O)CC(Sc2ncccc2C(=O)O)C1=O (stereo not given) 17.5%
CCOC(=O)CN1C(=O)C(Sc2n[nH]c(-c3ccccc3)n2)CCc2ccccc21 (stereo not given) 16.8%
COc1ccc(N2C(=O)CC(Sc3n[nH]c(-c4ccc(C)cc4)n3)C2=O)cc1 (stereo not given) 51.7%
COc1ccc(N2C(=O)CC(Sc3n[nH]c(-c4ccccc4)n3)C2=O)cc1 (stereo not given) 16.4%
COc1cc2ncnc(NCc3ccccc3)c2cc1OC 14.9%
O=S(=O)(c1cccs1)N1CN(Cc2ccccc2)c2nc3ccccc3nc21 -4.62%

— PubChem BioAssay AID1619 (SRMLSC, 2009)
